Laboratory results reported in PubChem BioAssay (EPA / NIEHS).
Calls of active or inactive are those of the source. Rule for the calls: active = hit-call score of the fitted dose curve at least 0.9, where 1 is the maximum; inactive = score below 0.9.

How the values were obtained:
[1] = read-out: Plasminogen activator inhibitor-1 (PAI1), SERPINE1 (gene 5054); assay: BSK_hDFCGF_PAI1: BioMAP Diversity Plus: hDFCGF Assay for Plasminogen activator inhibitor-1 (PAI1) Biomarker Activity (AID 2283066); conditions: primary human foreskin fibroblasts; actives raise or lower the signal
In short: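 Human foreskin fibroblasts in the hDFCGF system were dosed with compound for 24 h; PAI-1 was quantified by ELISA. Bidirectional curve fitting used DMSO as negative control and baseline.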

[2] = read-out: Intercellular Adhesion Molecule 1 (ICAM1), ICAM1 (gene 3383); assay: BSK_KF3CT_ICAM1: BioMAP Diversity Plus: KF3CT Assay for Intercellular Adhesion Molecule 1 (ICAM1) Biomarker Activity (AID 2283067); conditions: primary human keratinocytes with fibroblasts; actives raise or lower the signal
In short: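 Cell-surface ICAM-1 was measured by ELISA 24 h after dosing primary human skin keratinocytes co-cultured with fibroblasts. Parallel SRB staining tracked overt cytotoxicity. Gain or loss of signal was fitted relative to DMSO.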

[3] = read-out: Interferon-gamma inducible Protein 10 (IP10), CXCL10 (gene 3627); assay: BSK_KF3CT_IP10: BioMAP Diversity Plus: KF3CT Assay for Interferon-gamma inducible Protein 10 (IP10) Biomarker Activity (AID 2283068); conditions: primary human keratinocytes with fibroblasts; actives raise or lower the signal
In short: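 KF3CT co-culture (keratinocytes + foreskin fibroblasts), 24 h compound, IP-10 by ELISA; bidirectional fit vs DMSO baseline.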

[4] = BSK_KF3CT_SRB: Viability Assessment in the BioMAP Diversity Plus: KF3CT Assay (AID 2283069); conditions: primary human keratinocytes with fibroblasts;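 note: total protein by sulforhodamine B staining as a cytotoxicity measure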
In short: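 Human keratinocyte and foreskin fibroblast co-culture exposed to chemical for 24 h. Total protein measured in parallel cultures by 0.1% sulforhodamine B staining after 10% TCA fixation, read at 560 nm; bidirectional fit relative to DMSO.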

[5] = read-out: Interleukin-1 alpha (IL1a), IL1A (gene 3552); assay: BSK_KF3CT_IL1a: BioMAP Diversity Plus: KF3CT Assay for Interleukin-1 alpha (IL1a) Biomarker Activity (AID 2283070); conditions: primary human keratinocytes with fibroblasts; actives raise or lower the signal
In short: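 Primary human keratinocyte plus foreskin fibroblast co-culture, dosed and measured at 24 h in 96-well plates. IL-1a level quantified by ELISA; bidirectional fit relative to DMSO.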

[6] = read-out: TIMP metallopeptidase inhibitor 2 (TIMP2), TIMP2 (gene 7077); assay: BSK_KF3CT_TIMP2: BioMAP Diversity Plus: KF3CT Assay for TIMP metallopeptidase inhibitor 2 (TIMP2) Biomarker Activity (AID 2283071); conditions: primary human keratinocytes with fibroblasts; actives raise or lower the signal
In short: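 Human primary keratinocyte/foreskin fibroblast co-culture dosed with chemical and sampled at 24 h. TIMP-2 levels quantified by ELISA; bidirectional fitting against DMSO negative control as baseline.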

[7] = read-out: Transforming growth factor beta 1 (TGFb1), TGFB1 (gene 7040); assay: BSK_KF3CT_TGFb1: BioMAP Diversity Plus: KF3CT Assay for Transforming growth factor beta 1 (TGFb1) Biomarker Activity (AID 2283072); conditions: primary human keratinocytes with fibroblasts; actives raise or lower the signal
In short: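 Human keratinocyte plus foreskin fibroblast primary co-culture, dosed with chemical for 24 h. TGF-b1 quantified by ELISA. Activity fitted bidirectionally against DMSO negative control as baseline.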

[8] = read-out: C-C motif chemokine 2 (Homo sapiens) (UniProt P13500); assay: BSK_KF3CT_MCP1: BioMAP Diversity Plus: KF3CT Assay for Monocyte Chemoattractant Protein 1 (MCP1/CCL2) Biomarker Activity (AID 2283073); conditions: primary human keratinocytes with fibroblasts; actives raise or lower the signal
In short: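 ELISA read-out of MCP-1, 24 h post-dose, in primary human skin keratinocytes co-cultured with fibroblasts. Parallel SRB staining monitors cytotoxicity; changes fitted both directions relative to DMSO.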

[9] = read-out: Matrix Metallopeptidase 9 (MMP9), MMP9 (gene 4318); assay: BSK_KF3CT_MMP9: BioMAP Diversity Plus: KF3CT Assay for Matrix Metallopeptidase 9 (MMP9) Biomarker Activity (AID 2283074); conditions: primary human keratinocytes with fibroblasts; actives raise or lower the signal;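 for AC50: MMP9 protein level quantified by ELISA in the co-culture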
In short: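 Human keratinocyte and foreskin fibroblast co-culture exposed to chemicals for 24 h; MMP9 biomarker measured by ELISA, bidirectional fitting relative to DMSO; cytotoxicity tracked by SRB total protein staining in parallel cultures.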

[10] = read-out: urokinase plasminogen activator (uPA), PLAU (gene 5328); assay: BSK_KF3CT_uPA: BioMAP Diversity Plus: KF3CT Assay for urokinase plasminogen activator (uPA) Biomarker Activity (AID 2283075); conditions: primary human keratinocytes with fibroblasts; actives raise or lower the signal
In short: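 Primary human keratinocyte/foreskin fibroblast co-culture exposed to chemical; uPA measured by ELISA at 24 h. Bidirectional fit versus DMSO, with parallel SRB total-protein staining for cytotoxicity.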

CD40, CD40 (gene 958) = assay: BSK_LPS_CD40: BioMAP Diversity Plus: LPS Assay for CD40 Biomarker Activity (AID 2283076); conditions: primary human HUVEC with PBMC; actives raise or lower the signal
In short: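 In the LPS system of human endothelial cells with peripheral blood mononuclear cells, CD40 levels were read by ELISA 24 h post-treatment. Signal changes in either direction were fitted against the DMSO baseline, with parallel SRB protein staining.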

[11] = read-out: E-selectin (Homo sapiens) (UniProt P16581); assay: BSK_LPS_Eselectin: BioMAP Diversity Plus: LPS Assay for Eselectin Biomarker Activity (AID 2283077); conditions: primary human HUVEC with PBMC; actives raise or lower the signal
In short: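 E-selectin ELISA on LPS-stimulated endothelial cell/PBMC co-cultures, read 24 h post-treatment; gains and losses fitted against DMSO. Parallel SRB staining (0.1% SRB after 10% TCA fixation, 560 nm) flags overt cytotoxicity.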

[12] = read-out: Interleukin-8 (IL8), CXCL8 (gene 3576); assay: BSK_LPS_IL8: BioMAP Diversity Plus: LPS Assay for Interleukin-8 (IL8) Biomarker Activity (AID 2283078); conditions: primary human HUVEC with PBMC; actives raise or lower the signal
In short: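 ELISA read-out of IL-8 after 24 h chemical treatment of LPS-activated endothelial/PBMC human primary co-cultures. Changes either up or down relative to DMSO; overt cytotoxicity checked by sulforhodamine B staining in parallel wells.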

[13] = BSK_LPS_SRB: Viability Assessment in the BioMAP Diversity Plus: LPS Assay (AID 2283079); conditions: primary human HUVEC with PBMC;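 note: total protein by sulforhodamine B absorbance as a cytotoxicity measure; measured one day after compound addition; fitted in both directions against DMSO so loss or gain of signal counts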
In short: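 SRB viability endpoint: cells fixed with 10% TCA, stained with 0.1% SRB, read at 560 nm, 24 h post-dose. HUVEC/PBMC co-culture; signal change in either direction scored relative to DMSO.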

[14] = read-out: Interleukin-1 alpha (IL1a), IL1A (gene 3552); assay: BSK_LPS_IL1a: BioMAP Diversity Plus: LPS Assay for Interleukin-1 alpha (IL1a) Biomarker Activity (AID 2283080); conditions: primary human HUVEC with PBMC; actives raise or lower the signal
In short: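 Readout is IL-1a level by ELISA, 24 h post-dose, fitted as gain or loss relative to DMSO. System: LPS-activated human primary co-culture of vascular endothelium and peripheral blood mononuclear cells, with parallel SRB total-protein cytotoxicity.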

[15] = read-out: Monocyte Chemoattractant Protein-1 (MCP1), CCL2 (gene 6347); assay: BSK_LPS_MCP1: BioMAP Diversity Plus: LPS Assay for Monocyte Chemoattractant Protein-1 (MCP1) Biomarker Activity (AID 2283081); conditions: primary human HUVEC with PBMC; actives raise or lower the signal;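 for AC50: secreted MCP-1 protein quantified by ELISA in culture supernatant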
In short: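 Secreted MCP-1 read by ELISA at 24 h post-dosing in an LPS-activated co-culture of endothelial cells with peripheral blood mononuclear cells. Fits run in both directions, DMSO as baseline; parallel SRB staining tracks overt cytotoxicity.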

[16] = BSK_LPS_PGE2: BioMAP Diversity Plus: LPS Assay for Prostaglandin E2 (PGE2) Biomarker Activity (AID 2283082); conditions: primary human HUVEC with PBMC; actives raise or lower the signal;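 for AC50: secreted prostaglandin E2 measured by ELISA in LPS-stimulated co-culture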
In short: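 HUVEC plus PBMC co-culture stimulated with LPS; secreted PGE2 quantified by ELISA 24 h after chemical dosing. Activity fitted bidirectionally against DMSO as negative control and baseline; parallel SRB total-protein staining served as cytotoxicity check.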

[17] = read-out: Macrophage colony-stimulating factor (MCSF), CSF1 (gene 1435); assay: BSK_LPS_MCSF: BioMAP Diversity Plus: LPS Assay for Macrophage colony-stimulating factor (MCSF) Biomarker Activity (AID 2283083); conditions: primary human HUVEC with PBMC; actives raise or lower the signal
In short: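 Bidirectional fitting against DMSO was applied to M-CSF levels read by ELISA at 24 h post-dose. The system pairs human umbilical vein endothelium with peripheral blood mononuclear cells; parallel SRB staining tracked cytotoxicity.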

[18] = read-out: Tissue Factor, F3 (gene 2152); assay: BSK_LPS_TissueFactor: BioMAP Diversity Plus: LPS Assay for Tissue Factor Biomarker Activity (AID 2283084); conditions: primary human HUVEC with PBMC; actives raise or lower the signal
In short: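 Compound was added to an endothelial cell/PBMC co-culture, and after 24 h tissue factor (CD142) was read by ELISA. Gain or loss of signal was fitted against a DMSO baseline, and parallel SRB staining (560 nm) tracked overt cytotoxicity.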

[19] = read-out: Tumor necrosis factor (Homo sapiens) (UniProt P01375); assay: BSK_LPS_TNFa: BioMAP Diversity Plus: LPS Assay for Tumour Necrosis Factor alpha (TNFa) Biomarker Activity (AID 2283085); conditions: primary human HUVEC with PBMC; actives raise or lower the signal;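 for AC50: TNFa protein level quantified by ELISA in the co-culture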
In short: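 Human umbilical vein endothelial cells co-cultured with PBMC were exposed to test chemical and TNFa measured by ELISA 24 h after dosing. Bidirectional curve fitting was done relative to DMSO as negative control and baseline.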

E-selectin (Homo sapiens), sequence (P16581 whole entry, looked up): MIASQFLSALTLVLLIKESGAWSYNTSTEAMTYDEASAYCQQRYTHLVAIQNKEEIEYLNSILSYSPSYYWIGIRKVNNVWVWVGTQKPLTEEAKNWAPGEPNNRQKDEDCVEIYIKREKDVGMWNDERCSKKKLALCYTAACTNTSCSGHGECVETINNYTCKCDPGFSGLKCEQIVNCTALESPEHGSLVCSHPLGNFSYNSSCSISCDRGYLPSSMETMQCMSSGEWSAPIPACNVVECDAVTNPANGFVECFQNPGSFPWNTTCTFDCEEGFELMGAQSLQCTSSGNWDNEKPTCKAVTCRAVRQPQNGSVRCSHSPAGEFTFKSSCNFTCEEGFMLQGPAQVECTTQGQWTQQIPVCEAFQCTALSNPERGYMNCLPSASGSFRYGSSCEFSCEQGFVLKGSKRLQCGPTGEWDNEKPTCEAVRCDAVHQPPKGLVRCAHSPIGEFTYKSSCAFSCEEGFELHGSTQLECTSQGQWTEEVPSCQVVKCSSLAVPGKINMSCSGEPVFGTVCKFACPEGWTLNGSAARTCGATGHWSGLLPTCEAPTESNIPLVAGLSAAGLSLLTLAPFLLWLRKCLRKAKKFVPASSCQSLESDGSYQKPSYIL
Tumor necrosis factor (Homo sapiens), sequence (P01375 whole entry, looked up): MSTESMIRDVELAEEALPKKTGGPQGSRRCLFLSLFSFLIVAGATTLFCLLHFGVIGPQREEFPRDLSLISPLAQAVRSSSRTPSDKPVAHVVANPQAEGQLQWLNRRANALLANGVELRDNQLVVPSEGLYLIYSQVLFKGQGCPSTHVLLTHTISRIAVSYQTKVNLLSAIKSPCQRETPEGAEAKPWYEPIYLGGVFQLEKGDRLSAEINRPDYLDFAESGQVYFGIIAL

CCC(C)c1ccc(O)cc1 (configuration not stated)
outcome [1]: inactive
outcome [2]: inactive
outcome [3]: inactive
outcome [4]: inactive
outcome [5]: inactive
outcome [6]: inactive
outcome [7]: inactive
outcome [8]: inactive
outcome [9]: inactive
outcome [10]: inactive
outcome (CD40, CD40 (gene 958)): inactive
outcome [11]: inactive
outcome [12]: inactive
outcome [13]: inactive
outcome [14]: inactive
outcome [15]: inactive
AC50 [16]: 4.17 µM (active)
outcome [17]: inactive
outcome [18]: inactive

CC(C)(OOC(C)(C)c1ccccc1)c1ccccc1
AC50 [1]: 15.4 µM (active)
outcome [2]: inactive
outcome [3]: inactive
outcome [4]: inactive
outcome [5]: inactive
outcome [6]: inactive
outcome [7]: inactive
outcome [8]: inactive
outcome [9]: inactive
outcome [10]: inactive
AC50 (CD40, CD40 (gene 958)): 34.6 µM (active)
AC50 [11]: 34 µM (active)
AC50 [12]: 30.1 µM (active)
AC50 [13]: 36.8 µM (active)
AC50 [14]: 29.2 µM (active)
AC50 [15]: 30.4 µM (active)
outcome [16]: inactive
AC50 [17]: 32.5 µM (active)
outcome [18]: inactive
AC50 [19]: 31.7 µM (active)

CC(C)N(Cc1ccccc1)C(=O)C(C)(C)C
outcome [1]: inactive
outcome [2]: inactive
outcome [3]: inactive
outcome [4]: inactive
outcome [5]: inactive
outcome [6]: inactive
outcome [7]: inactive
outcome [8]: inactive
outcome [9]: inactive
outcome [10]: inactive
outcome (CD40, CD40 (gene 958)): inactive
outcome [11]: inactive
outcome [12]: inactive
outcome [13]: inactive
outcome [14]: inactive
outcome [15]: inactive
outcome [16]: inactive
outcome [17]: inactive
outcome [18]: inactive
outcome [19]: inactive

CN(C)C(=O)Nc1ccc(Cl)cc1
outcome [1]: inactive
outcome [2]: inactive
outcome [3]: inactive
outcome [4]: inactive
outcome [5]: inactive
outcome [6]: inactive
outcome [7]: inactive
outcome [8]: inactive
outcome [9]: inactive
outcome [10]: inactive
outcome (CD40, CD40 (gene 958)): inactive
outcome [11]: inactive
outcome [12]: inactive
outcome [13]: inactive
outcome [14]: inactive
outcome [15]: inactive
outcome [16]: inactive
outcome [17]: inactive
outcome [18]: inactive
outcome [19]: inactive

CCOC(=O)[C@]1(c2ccccc2)Oc2ccccc2[C@@H]1N
AC50 [1]: 33.6 µM (active)
outcome [2]: inactive
outcome [3]: inactive
outcome [4]: inactive
outcome [5]: inactive
outcome [6]: inactive
outcome [7]: inactive
outcome [8]: inactive
AC50 [9]: 31 µM (active)
outcome [10]: inactive
AC50 (CD40, CD40 (gene 958)): 32.9 µM (active)
outcome [11]: inactive
AC50 [12]: 36.1 µM (active)
outcome [13]: inactive
outcome [14]: inactive
outcome [15]: inactive
outcome [16]: inactive
outcome [17]: inactive
outcome [18]: inactive

CN(C)[C@@H]1C(=O)C(C(N)=O)=C(O)[C@@]2(O)C(=O)C3=C(O)c4c(O)cccc4[C@@](C)(O)[C@H]3C[C@@H]12
outcome [1]: inactive
outcome [2]: inactive
outcome [3]: inactive
outcome [4]: inactive
outcome [5]: inactive
outcome [6]: inactive
outcome [7]: inactive
outcome [8]: inactive
outcome [9]: inactive
outcome [10]: inactive
outcome (CD40, CD40 (gene 958)): inactive
outcome [11]: inactive
outcome [12]: inactive
outcome [13]: inactive
outcome [14]: inactive
outcome [15]: inactive
outcome [16]: inactive
outcome [17]: inactive
outcome [18]: inactive
outcome [19]: inactive

CC(C)(C)OOC(=O)c1ccccc1
AC50 [1]: 7.15 µM (active)
outcome [2]: inactive
outcome [3]: inactive
outcome [4]: inactive
outcome [5]: inactive
outcome [6]: inactive
outcome [7]: inactive
outcome [8]: inactive
outcome [9]: inactive
outcome [10]: inactive
outcome (CD40, CD40 (gene 958)): inactive
outcome [11]: inactive
outcome [12]: inactive
outcome [13]: inactive
outcome [14]: inactive
outcome [15]: inactive
outcome [16]: inactive
outcome [17]: inactive
outcome [18]: inactive
